# Target: Solute carrier family 2, facilitated glucose transporter member 1 (Homo sapiens) (UniProt P11166)
# Test: ST_JUDE_LEISH: Cytotoxicity at 2uM final concentration against transgenic Leishmania Mexicana promastigotes LmGLUT1 that are glucose transport deficient and complemented with the human glucose transporter GLUT1. Activity is measured by DNA content using SYBR green in vitro
# Format: functional
# Sequence of Solute carrier family 2, facilitated glucose transporter member 1 (Homo sapiens) (P11166 whole entry): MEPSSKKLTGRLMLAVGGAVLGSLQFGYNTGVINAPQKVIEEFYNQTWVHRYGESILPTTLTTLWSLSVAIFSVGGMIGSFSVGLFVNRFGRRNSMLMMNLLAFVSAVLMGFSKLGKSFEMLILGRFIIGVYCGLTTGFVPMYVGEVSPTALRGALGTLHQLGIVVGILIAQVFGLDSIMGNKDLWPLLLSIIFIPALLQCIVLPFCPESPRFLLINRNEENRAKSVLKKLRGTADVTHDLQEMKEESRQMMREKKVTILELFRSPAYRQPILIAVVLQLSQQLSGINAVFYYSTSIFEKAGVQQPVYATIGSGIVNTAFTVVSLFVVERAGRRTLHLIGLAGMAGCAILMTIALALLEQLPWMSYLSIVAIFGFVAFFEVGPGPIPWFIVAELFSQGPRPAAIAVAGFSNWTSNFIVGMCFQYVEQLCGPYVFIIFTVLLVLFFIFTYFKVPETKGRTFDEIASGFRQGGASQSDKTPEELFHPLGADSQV
row,SMILES,inhibition [%]
1,CC(O)C1CCCCN1C(=O)c1cccc(-c2ccc(-c3nc4cc(C(F)(F)F)ccc4[nH]3)cc2)c1 (centres undefined),0.8
2,Cc1cc(OCC2CCN(c3ncc(C(=O)NC4CC4)cc3Cl)CC2)ccc1F,1.62
3,Fc1cc(Cl)ccc1Nc1ccnc2cc(-c3ccc(CN4CCSCC4)o3)ccc12,1.72
4,CN(Cc1cccc(F)c1)C1CCN(c2cc(NC(=O)c3ccc(F)cc3)ccn2)C1 (centres undefined),2.33
5,Cc1nc(-c2cccc(Nc3ccnc4cc(-c5nccs5)ccc34)c2)no1,2.59
6,CCCNC(=O)Nc1cc2cc(-c3cccc(CN4CCCCC4)c3)ccc2n2c(C)nnc12,0.33
7,CC(c1cccc(Nc2nccc(-c3c(-c4cccc(NC(=O)c5c(F)cccc5F)c4)nn4ncccc34)n2)c1)S(C)(=O)=O (centres undefined),-2.21
8,O=C(CSc1cccc[n+]1[O-])c1ccc(Cc2ncc(C(F)(F)F)cc2Cl)s1,9.45
9,CCN(CC)/C(=N\CCCCCC/N=C(\NC(=N)c1ccc(Cl)cc1)N(CC)CC)NC(=N)c1ccc(Cl)cc1,1.79
10,CCCCc1cc(=O)oc2cc(C)cc(OCc3ccccc3F)c12,-0.28
11,COc1ccc(S(=O)(=O)NCC2CCCN(CCCCCNC(=O)/C=C/c3ccc(Cl)c(Cl)c3)C2)cc1 (centres undefined),0.97
12,CS(=O)(=O)c1ccc2c(c1)CCN(CCC1CCC(NC(=O)c3cc4cccc(Br)c4[nH]3)CC1)CC2 (centres undefined),2.5
13,COc1ccccc1NC(=O)NC1CCN(CCCCCNC(=O)/C=C/c2ccc(Cl)c(Cl)c2)CC1,1.87
14,CCN(CC)CC(O)c1cc(-c2ccc(C)cc2)nc2c(C)cc(C)cc12 (centres undefined),3.3
15,CC(C)NCc1ccc(-c2ccc(NS(=O)(=O)c3cccc4cccnc34)cc2)cc1,16.1
16,c1ccc(CNc2nc(NCCN3CCCCC3)nc3ccccc23)cc1,10.2
17,CNC(=O)c1ccc2nc(-c3ccc(-c4ccccc4)cc3)n(CC3CCN(CC4CCCC4)CC3)c2c1,1.8
18,CNC(=O)c1ccccc1Nc1nc(Nc2cccnc2)ncc1C,-2.88
19,N#Cc1ccc(CN2CCC(Oc3ccc(NC(=O)c4ccsc4)cc3Cl)C2)cc1 (centres undefined),8.19
20,NC1=NC(CCc2ccccc2)N(c2ccccc2)C(N)=N1 (centres undefined),10.1

row,SMILES,inhibition [%]
1,Cc1cccc2nc(-c3cccc(-c4cccc(C(=O)N5CCCCC5CN5CCC(O)C5)c4)c3)[nH]c12 (centres undefined),0.56
2,COc1cccc(C=NNc2cc(C)nc3c(OC)cccc23)c1,3.12
3,CCCC(=O)c1cnc2c(Oc3cc(Cl)ncn3)cccc2c1Nc1ccccc1C,6.96
4,Cc1ccc(OC2CCN(CCCCC3(C)C(=O)Nc4ccccc43)CC2)cc1 (centres undefined),4.24
5,N#Cc1ccc(CNCCCCCCNCc2ccc(C#N)c3ccccc23)c2ccccc12,2.15
6,O=C(CC(=O)C(F)(F)F)c1ccccc1[N+](=O)[O-],0.17
7,O=C(NCc1ccccc1)Nc1ccc(-c2cccc(-c3nc4cc(C(F)(F)F)ccc4[nH]3)c2)cc1,-0.99
8,COc1ccc2ccccc2c1CNCC1CCN(CC2CCCCC2)CC1,1.54
9,Cc1cc(N[C@@H](Cc2ccccc2)C(=O)NCCc2ccccc2)nc(NCCc2ccccc2)n1,4.48
10,CCCCC([C@@H](Cc1ccc2ccccc2c1)C(=O)N[C@H](C(=O)NC)C(C)(C)C)N(O)C=O (some centres undefined),0.96
11,CCOC(=O)N[C@@H]1CN[C@@H](C#Cc2cc3c(Nc4ccc(OCc5cccc(F)c5)c(Cl)c4)ncnc3s2)C1,-1.82
12,Cc1ccc(CN2CCN(c3cc4c(cc3Cl)CCN4C(=O)Cc3ccc(Cl)c(NC(=O)Nc4cccc(C#N)c4)c3)CC2)cc1,-1.29
13,CC(C)CNCc1ccc(-c2cccc(CN(CCN(C)C)C(=O)CCC3CCCC3)c2)cc1,30
14,CCOC(=O)c1cc(C(=O)NCCCCN2CCC(c3ccc(CC)cc3OCC)CC2)ccc1-c1ccc(C(F)(F)F)cc1,10.1
15,C[C@@H](N/C(=N\c1ccccc1Cl)Nc1ccc(C#N)cc1O)c1ccc(Br)cc1,6.22
16,O=c1cc(NCCCNCc2cc(Cl)cc(Cl)c2OCc2ccccc2)[nH]c2ccccc12,5.54
17,CC1CCCN1Cc1cccc(-c2ccc(C(=O)NCCOc3ccccc3)s2)c1 (centres undefined),72
18,CS(=O)(=O)Cc1ccc(Nc2nccc(-c3c(-c4cccc(NC(=O)c5c(F)cccc5F)c4)nn4ncccc34)n2)cc1,12
19,OC(CNc1ccnc(Nc2cccc(OCCCN3CCOCC3)c2)n1)c1ccccc1 (centres undefined),0.76

# Reference: ChEMBL document CHEMBL3433997, “St. Jude Leishmania screening dataset” (2016)
